Usually Inhibition stands for the percentage by which the read-out fell short of the control. Read a low Inhibition as little suppression.

The values that follow come from ChEMBL document CHEMBL1157539, “Thousands of chemical starting points for antimalarial lead identification” (Nature, 2010).

The assay relates to Plasmodium falciparum. Nature of the assay: GSK_TCMDC: Inhibition of Plasmodium falciparum Dd2 in whole red blood cells, using parasite LDH activity as an index of growth. Test compounds present at 2uM. Format: functional.
In turn, `COc1ccc2nccc([C@@H](O)CN3CCC(NCc4cc5ccc(Cl)cc5[nH]4)CC3)c2c1.O=C(O)C(=O)O` returned an Inhibition of 61%.
For `O=C(O)C(F)(F)F.OCCN1CCN(Cc2ccc(-c3cccc(-c4nc5ccccc5[nH]4)c3)cc2)CC1` the value was 16%; for `CN(C)C=Nc1ccc(OCCCCCCOc2ccc(N=CN(C)C)cc2)cc1.Cc1ccc(S(=O)(=O)O)cc1`, 94%; for `CCN(CC)CCNc1ccnc2[nH]c3ccc(C)cc3c12`, 81%.
Take `CC1(C)N=C(N)N=C(N)N1c1ccccc1.Cl`: the Inhibition was 1%.
Compound `Cc1cc(N2CCCC2)nc(Nc2ccc(NC(=O)c3cccc(F)c3)cc2)n1` showed an Inhibition of 28%.
For the compound `CCOc1ccc(-c2nonc2NC(=O)c2cccs2)cc1OCC`, the Inhibition is 100%.
Compound `O=C(/C=C/c1ccc(Cl)c(Cl)c1)NCCCCCN1CCCN(C(=S)Nc2ccc(Cl)c(Cl)c2)CC1` yielded an Inhibition of 0%.
For `Cc1nc(Nc2ccc(C)c(Cl)c2)c2c(C)noc2n1` the value was 72%.
In turn, `COc1ccc(-c2ccc(NC(=O)c3cccc(Cl)c3)c(F)c2)cc1CNC(C)C.O=C(O)C(F)(F)F` yielded an Inhibition of 14%.
For the compound `CN(C)CCN(C)Cc1cccc(-c2ccc3c(Nc4ccc(F)cc4Cl)ccnc3c2)c1`, the Inhibition is recorded as 100%.
The compound `COc1ccc2ncc(F)c(CCN3CC(O)C(CNCc4ccc(F)cc4)C3)c2n1.Cl` (centres undefined) registered an Inhibition of 21%.
For `CCc1c[nH]c2c(N3CCCC3=O)cc(C(=O)N[C@@H](Cc3ccccc3)[C@H](O)CNC(C)(C)CCCC(C)C)cc12.O=CO` the value was 97%; for `CC(C)NCc1ccc(-c2ccc(-c3nc4cc(F)ccc4[nH]3)cc2)cc1.O=C(O)C(F)(F)F`, 100%.
